Experimental data as given in PubChem BioAssay AID1026 (Columbia University Molecular Screening Center, 2008).
Values without a mark were called inactive. The rule behind the calls is not given here.

Target: Bifunctional epoxide hydrolase 2 (Homo sapiens) (UniProt P34913)
Assay: sEH inhibitor concentration-response potency, dose response, biochemical, human sEH, fluorescence, Infinite200 (AID 1026)
Settings: recombinant human sEH, fluorogenic substrate, at 0.2 µM, active compounds read high

Chain of Bifunctional epoxide hydrolase 2 (Homo sapiens) (P34913 whole entry, looked up): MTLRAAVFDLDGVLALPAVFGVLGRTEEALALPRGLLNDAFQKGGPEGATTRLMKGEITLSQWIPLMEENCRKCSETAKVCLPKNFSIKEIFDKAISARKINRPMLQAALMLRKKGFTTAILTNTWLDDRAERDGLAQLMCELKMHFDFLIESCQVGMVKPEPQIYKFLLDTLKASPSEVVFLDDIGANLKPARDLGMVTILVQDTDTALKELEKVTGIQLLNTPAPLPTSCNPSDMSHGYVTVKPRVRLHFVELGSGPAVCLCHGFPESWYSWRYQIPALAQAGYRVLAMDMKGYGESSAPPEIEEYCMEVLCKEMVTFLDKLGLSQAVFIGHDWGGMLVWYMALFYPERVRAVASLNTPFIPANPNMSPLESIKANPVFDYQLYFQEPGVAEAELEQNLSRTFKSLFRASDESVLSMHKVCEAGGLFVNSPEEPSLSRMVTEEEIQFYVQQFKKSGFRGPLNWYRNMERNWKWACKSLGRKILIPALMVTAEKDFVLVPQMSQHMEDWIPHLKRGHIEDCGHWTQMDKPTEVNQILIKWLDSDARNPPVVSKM

CC(Cc1ccccc1)NC(=O)NC(C)Cc1ccccc1 (stereo unspecified)
inhibition: 71.6%
